Compounds with a hit are over-represented: about 19% of the library has one in this group of screens.
SW480 rereplic: DNA re-replication induction in SW480 cells; SW480 DNA re-replication, Hoechst DNA content imaging, 48 h; Potency, µM (titrated, usually from 46.1 µM), for inactives: at the highest dose re-replication activation, usual class: activators; 340,000 tested, 1.8% active; AID 624297; further: potency means the concentration at half of the fitted maximal effect; % of control where 0% means no effect; nearly all actives have a fitted effect of over 55% in size
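Image-based read-out: total Hoechst fluorescence of nuclei (405 nm excitation, 500-530 nm emission), with hits raising the fraction of high-intensity nuclei. SW480 colon cells incubated 48 hr with compounds at 37 C.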
DT40 TDP1 no CPT: qHTS for Inhibitors of human tyrosyl-DNA phosphodiesterase 1 (TDP1): qHTS in cells in absence of CPT. 420,000 tested, 15% active. Potency, µM (top dose mostly 46.2 µM), without a hit: top-dose activity change, negative = growth inhibition, actives largely listed as inhibitors. DT40 Tdp1-/- hTDP1 cells, no CPT, ATP luminescence, 48 h; further: potency means the concentration at half of the fitted maximal effect; on the % scale 0 is the no-effect control and ±100 the full control effect; nearly all actives have a fitted effect of over 55% in size
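Cells were dispensed at 400 per well, compounds added by pin tool, plates incubated ≥48 hr at 37 °C, then CellTiter-Glo added for 30 min at room temperature before luminescence reading. Line: DT40 Tdp1-/- complemented with hTDP1; camptothecin omitted.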
TDP1 cell CPT: DT40-hTDP1 cell growth loss with CPT; Potency, µM (series often up to 46.2 µM), without a hit: top-dose activity change, negative = growth inhibition, usual class: inhibitors; 420,000 tested, 12% active; AID 686979; chicken DT40 Tdp1-/-;hTDP1 cells + 20 nM CPT, ATP luminescence, 48 h; further: potency means the concentration at half of the fitted maximal effect; on the % scale 0 is the no-effect control and ±100 the full control effect; nearly all actives have a fitted effect of over 55% in size
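Chicken DT40 Tdp1-/- cells complemented with human TDP1, 400 cells/well, exposed to compounds plus 20 nM camptothecin for at least 48 h at 37 C; viability read as ATP content by CellTiter-Glo luminescence.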
MCF10A rereplic: induces DNA re-replication in MCF 10a normal breast cells; MCF 10A DNA re-replication, Hoechst nuclear intensity, 48 h; Potency, µM (titrated, usually from 46.1 µM), without a hit: at the top dose activity, positive = re-replication, usual class: activators; 350,000 tested, 2.9% active; further: potency means the concentration at half of the fitted maximal effect; % of control where 0% means no effect; nearly all actives have a fitted effect of over 50% in size
IL-1B inflam inh: inflammasome signaling inhibition, IL-1 beta readout; THP-1 LPS/ATP IL-1B secretion, AlphaLISA, 16 h; hits give low values; activity change, % at 57.5 µM; 360,000 tested, 4.7% active; AID 743279; in the data active means activity change below about -50%; inconclusive means mostly about -30% to -49%; further: on the % scale 0 is the no-effect control and ±100 the full control effect
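THP-1 cells pretreated 1 hr with compounds (up to 57.5 uM final), then stimulated with LPS (250 ng/mL final) plus ATP (1.25 mM final); secreted IL-1B measured by AlphaLISA after 16 hr, decreased signal indicating inhibition.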
BCR signal inh: chronic active BCR signaling inhibition | ABC-DLBCL IkBa-CBG/CBR reporter, luminescence ratio, 4 h | AID 493014 | 340,000 tested, 0.05% active | Potency, µM (top dose mostly 46.1 µM), without a hit: at the top dose activity change, negative = inhibition, most hits filed as inhibitors; active means well fitted inhibition curve with a large enough effect in the signal ratio, with a control signal flat, not every such curve was filed as active; inconclusive means small, poorly fitted or top-dose-only effect, or effect the other way, or a change in a side signal; the % refers to the signal ratio;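 further: potency means the concentration at half of the fitted maximal effect; plate controls were basal doxycycline-induced cells for no effect and cells given 10 µM MG132 for full effect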
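Doxycycline induced both beetle luciferases in TMD8 lymphoma cells; IKK-driven degradation limits the IkappaBalpha-fused green signal, while red luminescence normalises for cell number and nonspecific effects. Compounds tested up to 46 uM, 4 hrs.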
Active calls of the source: *; i = inactive; ? = inconclusive; · = no result given; [ ] = remark or other dose. Unless noted, the call rests on the fitted dose curve; in most records, active means well fitted curve in the direction sought with a large enough effect; inconclusive means small, poorly fitted or top-dose-only effect, or another doubt; inactive means no such curve, though single readings can be large; an effect the other way counts as inactive or inconclusive.

SMILES	SW480 rereplic	DT40 TDP1 no CPT	TDP1 cell CPT	MCF10A rereplic	IL-1B inflam inh	BCR signal inh
O=C(CC1(O)C(=O)N(Cc2ccc3c(c2)OCO3)c2ccccc21)c1ccccc1 (centres undefined)	?	5.8µM*	3.7µM*	?	-10	-7%
Cc1cccc(OCC(O)Cn2c(=N)n(Cc3ccccc3)c3ccccc32)c1 (centres undefined)	?	21µM*	?	8%	-54*	?
Cc1cccc(C)c1NC(=O)Cn1nnc(C(=O)Nc2c(C)cccc2C)c1N	·	-15%	4%	·	·	·
CC(C)c1nn2c(=O)cc(COC(=O)c3ccc(NC(=O)C4CCCCC4)cc3)nc2s1	·	21µM*	?	·	·	·
O=C(NC(=S)Nc1cccc(C(F)(F)F)c1)c1csnn1	6.5µM*	?	?	29%	-9	7%
Cc1ccc(CN2C(=O)C3CCCN3c3ccc(S(=O)(=O)N4CCOCC4)cc32)cc1 (centres undefined)	·	·	·	·	·	-2%
CC(C(=O)NCc1ccccc1)N1CCN(c2ccc(F)cc2)CC1 (centres undefined)	-44%	7%	6%	4%	-14	1%
O=C(CSCc1cc(=O)n2nc(C3CC3)sc2n1)Nc1ccc(F)cc1	-13%	10%	-8%	-2%	-1	?
O=S(=O)(N/N=C1/CC(c2ccccc2)Oc2ccccc21)c1ccc(Br)cc1 (centres undefined)	?	?	?	10µM*	2	0%
Cc1cccc(Nc2sc(C(=O)c3ccc(Cl)cc3)c(N)c2C(N)=O)c1	·	-11%	-13%	·	·	?
CCOC(=O)C1CCN(C(=O)COC(=O)c2nn(C)c(=O)c3ccccc23)CC1	5%	8%	8%	-1%	6	?
O=C(CC1(O)C(=O)N(CCc2ccccc2)c2ccc(Br)cc21)c1ccccc1O (centres undefined)	·	5.8µM*	5.2µM*	·	·	·
Cc1c(Cl)cccc1NC(=O)c1cnc2sc(N3CCOCC3)nn2c1=O	·	?	-27%	·	·	·
CCN(CC)C(=O)Cn1cc(C(=O)C(=O)N2CCN(c3ccc(OC)cc3)CC2)c2ccccc21	?	9%	-13%	3%	-12	-1%
C[C@H]1CN([C@@H](C)CO)C(=O)CCCn2nncc2CO[C@H]1CN(C)C(=O)Nc1cccc(Oc2ccccn2)c1	·	-23%	-2%	·	11	·
O=C(CCc1nnc2n(Cc3ccccc3Cl)c(=O)c3ccccc3n12)Nc1ccc(F)c(F)c1	·	21µM*	23µM*	·	·	·
COc1ccccc1N1CCN(CCCNC(=O)C2CCCN(c3ncnc4c3nc3n4CCCCC3)C2)CC1 (centres undefined)	-2%	?	?	8%	-28	0%
O=C(c1ccc(N2C(=O)C3C4CC(C(Br)C4Br)C3C2=O)cc1)N1CCCCC1 (centres undefined)	?	-5%	9%	-1%	i	-2%
C=COc1ccc(N2C(=O)c3ccccc3OC2C)cc1 (centres undefined)	?	21µM*	?	11%	-4	?
COc1ccc(S(=O)(=O)N2CCOCC2)cc1NC(=O)CSc1n[nH]c(C(C)C)n1	-12%	-16%	4%	1%	0	1%
COc1ccc(-n2ccnc(NCCc3ccc(S(N)(=O)=O)cc3)c2=O)cc1	·	-27%	3%	·	·	·
NS(=O)(=O)c1cccc(NC(=O)c2cc(=O)c3ccccc3o2)c1	-3%	-19%	12%	-2%	-6	-4%
Cc1ccc(NC(=O)CNC(=O)c2ccco2)cc1	-1%	9%	2%	-4%	0	8%
CCc1nc2ccc(C(=O)NCc3ccc4c(c3)OCO4)cn2c1N(C)C(=O)Cc1ccccc1	·	23µM*	-36%	·	5	·
CNC(=O)c1cc2ccccc2o1	-1%	-9%	1%	-1%	15	-1%
SMILES	SW480 rereplic	DT40 TDP1 no CPT	TDP1 cell CPT	MCF10A rereplic	IL-1B inflam inh	BCR signal inh
COCC(=O)Oc1cc(-c2ccc(C)cc2C)c(OC(=O)COC)c(-c2ccc(C)cc2C)c1	·	9.2µM*	10µM*	·	?	·
CCCCNC(=O)C1(C)CCC(=O)N1CCCn1ccnc1 (centres undefined)	·	10%	5%	·	8	·
COc1ccc(-c2cc3nc(-c4ccccc4)cc(N4CCN(C(=O)c5ccoc5)CC4)n3n2)cc1	·	8.2µM*	?	·	-23	·
CCOC(=O)c1ccc(NC(=O)c2c(NCc3sccc3C)sc3c2CCCCC3)cc1	·	21µM*	12µM*	·	·	?
CC(C)(C)c1cc(NC(=O)c2cccs2)no1	?	0%	?	-1%	-51*	·
CCC(=O)C1CCCN(C(=O)CCc2nnc(-c3ccc(C(C)=O)s3)o2)C1 (centres undefined)	-14%	14%	-13%	-2%	8	9%
CN1CCN(c2ccc(S(=O)(=O)N3CCCCC3)cc2NC(=O)c2ccc3ccccc3c2)CC1	?	?	?	23µM*	-92*	0%
O=c1cc(-c2ccco2)oc2c1ccc1ccccc12	1%	-21%	-6%	9%	-22	?
O=C(NCC(c1cccnc1)N1CCc2ccccc2C1)C(=O)Nc1ccc(Cl)cc1 (centres undefined)	·	8.2µM*	12µM*	·	·	·
COc1ccc(C(O)C(CN2CCOCC2)c2ccccc2)cc1F (centres undefined)	-6%	-28%	-23%	?	-10	5%
COc1ccc(CC(N)c2csc(NC(=O)c3cccs3)n2)cc1 (centres undefined)	·	23µM*	18µM*	·	-19	·
C/C(=N\NC(=O)Cc1ccccc1)c1ccc(Br)s1	-2%	2%	3%	6%	16	5%
Cn1nc(C(=O)Nc2ccc(Br)cc2)cc1C(=O)Nc1ccc(Br)cc1	5%	-2%	0%	-2%	22	?
C=CCn1c2ccccc2c2nnc(SCCN3CCCCC3)nc21	-3%	18µM*	-26%	15%	-14	9%
